HT1080NT lethal: kills 2HG-producing HT-1080-NT fibrosarcoma cells; Potency, µM (highest dose often 46.1 µM), without a hit: top-dose activity, negative = less viability, hits mostly cytotoxic; actives 1.6% (n = 360,000); AID 686970; HT-1080-NT fibrosarcoma viability, CellTiter-Glo ATP luminescence, 48 h;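 further: NT is the 2HG producing partner of a matched IDH1 knockdown line; potency means the concentration at half of the fitted maximal effect; 0% = DMSO-treated cells and -100% = media-only wells without cells; nearly all actives have a fitted effect of over 55% in size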
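Read-out is CellTiter-Glo luminescence after 10 minutes at room temperature, following 48 hours' compound treatment of HT-1080-NT cells (750 cells/well, RPMI, 5% FBS, 37 degrees C).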
HT1080 IDH1KD tx: HT-1080 IDH1 knockdown cell toxicity (counter line); HT-1080 IDH1 knockdown viability, ATP luminescence, 48 h; Potency, µM (top dose mostly 46.1 µM), for inactives: at the highest dose activity, negative = toxicity, actives largely listed as cytotoxic; actives 2% (n = 360,000);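 further: potency means the concentration at half of the fitted maximal effect; 0% = DMSO wells and -100% = cell-free medium wells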
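In this qHTS, HT-1080 cells depleted of IDH1 are exposed for 48 h at 37 °C to compound titrations. Toxicity is scored from CellTiter-Glo luminescence, with DMSO as full viability and medium alone as none.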
TDP1 cell noCPT: qHTS for Inhibitors of human tyrosyl-DNA phosphodiesterase 1 (TDP1): qHTS in cells in absence of CPT | DT40 Tdp1-/- hTDP1 cells, no CPT, ATP luminescence, 48 h | Potency, µM (highest dose often 46.2 µM), inactives show top-dose activity change, negative = growth inhibition, hits mostly inhibitors | actives 15% (n = 420,000) | AID 686978, 2013; further: potency means the concentration at half of the fitted maximal effect; nearly all actives have a fitted effect of over 55% in size
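Chicken DT40 Tdp1-/- cells stably complemented with human TDP1 were seeded at 400 cells/well with DMSO in place of 20 nM camptothecin. After compound pinning, cells grew at least 48 hr at 37 °C; viability read by CellTiter-Glo luminescence.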
IL-1B inflam inh: inflammasome signaling inhibition, IL-1 beta readout. AID 743279. THP-1 LPS/ATP IL-1B secretion, AlphaLISA, 16 h; hits give low values. actives 4.7% (n = 360,000). activity change, % at 57.5 µM; in the data active means activity change below about -50%; inconclusive means mostly about -30% to -49%
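THP-1 cells pretreated 1 hr with compounds (up to 57.5 uM final), then stimulated with LPS (250 ng/mL final) plus ATP (1.25 mM final); secreted IL-1B measured by AlphaLISA after 16 hr, decreased signal indicating inhibition.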
TDP1 cell CPT: DT40-hTDP1 cell growth loss with CPT. actives 12% (n = 420,000). Potency, µM (series often up to 46.2 µM), inactives show at the highest dose activity change, negative = growth inhibition, actives largely listed as inhibitors. chicken DT40 Tdp1-/-;hTDP1 cells + 20 nM CPT, ATP luminescence, 48 h; further: potency means the concentration at half of the fitted maximal effect; nearly all actives have a fitted effect of over 55% in size
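Cell growth measured by CellTiter-Glo luminescence after a minimum 48 h, 37 C compound exposure with 20 nM CPT in Tdp1-knockout DT40 cells stably expressing hTDP1, seeded 400/well; qHTS titration format.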
An asterisk follows results filed as active; ? = inconclusive; nt = not tested or not shown; [ ] = another dose, or the depositor's remark. Hits are enriched below; roughly 19% of the tested compounds scored in any of these assays. Unless noted, the call rests on the fitted dose curve; in most records, active means well fitted curve in the direction sought with a large enough effect; inconclusive means small, poorly fitted or top-dose-only effect, or another doubt; inactive means no such curve, though single readings can be large; an effect the other way counts as inactive or inconclusive. Unless noted, on the % scale 0 is the no-effect control and ±100 the full control effect.

SMILES	HT1080NT lethal	HT1080 IDH1KD tx	TDP1 cell noCPT	IL-1B inflam inh	TDP1 cell CPT
Cc1onc(-c2c(F)cccc2Cl)c1C(=O)NCCc1ccncc1	1%	-2%	-4%	0	-6%
COc1ccc(CNC(=O)C2CCN(S(=O)(=O)c3ccc(N4CCCC4=O)cc3)CC2)cc1	-2%	0%	12µM*	-4	26µM*
CC(C)Cn1c2nc3ccccc3nc2c2c(=O)n(CCN3CCOCC3)cnc21	-1%	-6%	?	-56*	?
CCOc1ccc(N2C(=O)CC(Sc3nccc(C)n3)C2=O)cc1 (stereo unspecified)	11%	15%	?	25	?
CCOc1ccc(NC(=S)N=Nc2c(O)[nH]c3ccccc23)cc1	?	?	7.3µM*	11	9.2µM*
N#Cc1cc2cc3c(cc2nc1SCC(=O)N1CCCC1)OCCO3	18%	12%	-11%	10	-22%
CC(C)Cc1nc(Nc2ccccc2C#N)c2nnn(Cc3ccccc3)c2n1	?	18µM*	?	?	-26%
CC1(C)Cc2ccccc2C(C(Cc2ccccc2)C(N)=O)=N1 (stereo unspecified)	9%	5%	-15%	3	-1%
[O-][n+]1c2cc(C(F)(F)F)ccc2c2n1CCN=C2c1ccc(Cl)cc1	8%	-3%	?	16	-18%
O=C(C1CCCCC1)N1CCN=C1SCc1cccnc1	-2%	-6%	-29%	-25	-4%
Cn1cc(C(=O)N/N=C/c2ccc3c(c2)OCO3)c2ccccc21	21µM*	12µM*	5.2µM*	-15	7.3µM*
Cn1c(=O)c2c(-c3ccccc3)n(-c3cccc(O)c3)cc2n(C)c1=O	-3%	-17%	9.2µM*	-13	18µM*
COc1ccc(C)cc1NC(=O)Nc1ccc2c(c1)CCC2	-5%	0%	?	?	?
CCOc1ccccc1C(=O)NCC(=O)N1CCN(Cc2ccc3c(c2)OCO3)CC1	?	?	?	-80*	29µM*
COc1ccc(C(=O)Nc2nc3cc4c(cc3s2)OCO4)c(OC)c1	10%	4%	-14%	-15	?
CCCN1CNc2c(c(=O)[nH]c(=S)n2CCc2ccc(C)cc2C)C1	14%	2%	?	nt	?
O=C(C[C@@H]1C[C@@H]2c3cc(NC(=O)C4CCC4)ccc3O[C@@H]2[C@@H](CO)O1)NCc1ccc(Cl)cc1	-1%	-5%	?	-7	?
O=C(Nc1ccccc1)Nc1ccc(F)cc1F	-1%	-5%	23µM*	-12	?
CC1(C)CCCN(Cc2c(O)ccc3c(=O)c(-c4nc5ccccc5s4)c(N)oc23)C1	?	-5%	13µM*	55	18µM*
COc1ccc2c(c1)CCc1c(C(=O)NCCc3ccc(OC)c(OC)c3)noc1-2	10%	-7%	13µM*	-17	?
CCc1[nH]nc2c1C(C1C=CCCC1)C(C#N)=C(N)O2 (stereo unspecified)	-17%	-20%	21µM*	-54*	23µM*
CC(=O)Oc1ccc(OC(C)=O)c2c1CC(C)=C(C)C2	1%	-5%	13µM*	-27	13µM*
CCc1ccccc1NC(=O)Nc1cccs1	13%	0%	-11%	-3	-7%
CN(C)CC(=O)N1c2ccccc2CCc2ccc(NC(=O)c3ccc(N)cc3)cc21	-5%	3%	-4%	-21	-3%
CN(C)c1cc[n+](CC(=O)c2ccc(Br)cc2)cc1	-13%	-1%	?	16	16µM*
SMILES	HT1080NT lethal	HT1080 IDH1KD tx	TDP1 cell noCPT	IL-1B inflam inh	TDP1 cell CPT
COc1ccc(CCNC2CC(=O)N(CCc3ccccc3)C2=O)cc1OC (stereo unspecified)	2%	3%	-17%	-1	0%
CC(C)c1onc(C(=O)N2CCCCC2C)c1[N+](=O)[O-] (stereo unspecified)	9%	?	-11%	5	0%
COCCNc1ncnc2c1ncn2[C@H]1CN(Cc2ccc(-c3ccccc3)cc2)C[C@@H](CO)O1	-28%	?	21µM*	1	18µM*
O=C(Nc1cccnc1Cl)c1cnn2c1NC(=C1CC1)C=C2C(F)F	nt	nt	8.9µM*	nt	?
Clc1ccc(-c2nnc(C34CC5CC(CC(C5)C3)C4)o2)cn1	22%	22%	29µM*	20	?
Cc1ccc(NC(=O)C2CCN(S(=O)(=O)c3c(C)noc3C)CC2)c(C)c1	nt	nt	-10%	nt	2%
COc1ccc(C(=O)NCCc2csc(-c3ccc(Cl)cc3)n2)cc1	nt	nt	18µM*	nt	?
COc1ccc([N+](=O)[O-])cc1NC(=S)NC(C)=O	2%	11%	?	4	?
COc1ccc(C(=O)Nc2ccc(Cn3ccnc3)cc2)cc1OC	?	?	-4%	-14	21%
CCOc1ccc(/C=C(\C#N)C(=O)NC2CC2)c(OCC)c1	7%	0%	-29%	-54*	3%
CC1(C)CC(=O)C=C(NCCc2ccc(S(N)(=O)=O)cc2)C1	7%	8%	-26%	-2	2%
CC(C)C[C@H]1CNC(=S)N1CC1CCN(CCCC2CCCC2)CC1	0%	3%	?	?	?
Cc1ccnc(NCn2nnc3ccccc32)c1	1%	6%	?	26	16µM*
Cc1nn(-c2ccccc2)c(N2CCCC2)c1/C=N/NC(=S)Nc1ccc(F)cc1	-3%	0%	8.2µM*	-12	5.8µM*
Cn1ccnc1SCC(=O)Nc1cc(S(=O)(=O)N2CCOCC2)ccc1Cl	25%	23%	?	9	-2%
COCc1oc2ccc(NS(=O)(=O)c3ccc(C)cc3)cc2c1C(=O)OC	nt	nt	2.3µM*	nt	3.7µM*
CCOC(=O)c1c(NC(=O)C(C)N2CCN(S(=O)(=O)c3cccs3)CC2)sc2c1CCC(C)C2 (stereo unspecified)	10%	11%	5.8µM*	2	8.2µM*
CC1CC(CN)CC(CO)C1 (stereo unspecified)	4%	-9%	2%	14	-8%
O=C(c1ccc(N2CCCCC2)c([N+](=O)[O-])c1)N1CCN(S(=O)(=O)c2ccccc2)CC1	2%	-5%	?	?	?
COc1cc(Br)c(C[N+]2(CCOCCC3CCC4CC3C4(C)C)CCOCC2)cc1OC (stereo unspecified)	nt	nt	1.9µM*	nt	1.9µM*
Nc1sc(Cc2ccccc2)cc1C(=O)NC1CCCCC1	-11%	-15%	15µM*	-18	?
NCCOc1ccc(C23CC4CC(CC(C4)C2)C3)cc1	1%	?	3.7µM*	-81*	3.7µM*
COc1ccc(NCc2nc3ccccc3n2CCOc2ccccc2C)cc1	nt	nt	?	nt	18µM*
Cn1nccc1C(=O)NCc1ccc2c(c1)CCN2C(=O)c1ccccc1	nt	nt	-21%	nt	-1%
CCCCCSc1ncnc2c1sc1nc(N3CCOCC3)c3c(c12)CCCC3	nt	nt	-8%	nt	-2%
CCOc1ccc(NC(=O)COC(=O)c2ccc3c(c2)OCCO3)cc1	-1%[9.24 µM]	4%	3%	-23	-30%

Screening data from PubChem.
